# CYP2C9 activ: activators of human CYP2C9 | AID 1024 | P11712 | recombinant CYP2C9, luciferin-H conversion, luminescence; active compounds read high; factor 1 = untreated enzyme, 0 = blocked | activation factor at 5 µM | actives 1.4% (n = 96,000);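 active = activation factor of 2 or more for CYP2C9 at a 5 µM dose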
# CYP2C19 act: increases human CYP2C19 enzyme activity | P33261 | recombinant CYP2C19, luciferin-H EGE luminescence; active compounds read high; 0 = fully inhibited enzyme, 1 = untreated enzyme | activation factor at 5 µM | 96,000 tested, under 10 active;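 active = activation factor of at least 2 at 5 µM in the primary screen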
# Target sequence (P33261 whole entry, looked up): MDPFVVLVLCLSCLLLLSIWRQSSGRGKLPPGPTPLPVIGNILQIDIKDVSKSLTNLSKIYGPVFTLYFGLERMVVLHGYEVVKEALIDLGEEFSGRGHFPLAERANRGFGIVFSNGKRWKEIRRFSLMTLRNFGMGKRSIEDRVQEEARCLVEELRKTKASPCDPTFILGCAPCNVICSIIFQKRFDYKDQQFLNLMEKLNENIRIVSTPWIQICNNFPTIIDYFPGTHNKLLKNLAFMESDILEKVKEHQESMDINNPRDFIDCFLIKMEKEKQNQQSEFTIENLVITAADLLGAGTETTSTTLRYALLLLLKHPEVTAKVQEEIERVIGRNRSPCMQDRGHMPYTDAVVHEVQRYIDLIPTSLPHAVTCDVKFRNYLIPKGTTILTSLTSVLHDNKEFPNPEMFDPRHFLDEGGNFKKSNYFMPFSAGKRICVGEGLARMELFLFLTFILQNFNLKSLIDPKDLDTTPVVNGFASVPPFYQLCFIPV
# MRP resist rev: reverses drug resistance mediated by MRP; H69AR cells + 2 uM doxorubicin, CellTiter-Glo, 72 h; differential viability (reversal), % at 10 µM; actives 0.04% (n = 85,000);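 active = viability drop by adding the cancer drug above about 55%, with treated viability meeting a 40% cutoff, limit read from the data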;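 also: larger differential means the compound sensitizes cells more to doxorubicin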
# MRP1 act: activates MRP-1; H69AR cells + doxorubicin, viability rescue, CellTiter-Glo; viability increase, % at 10 µM; actives 0.61% (n = 140,000); AID 799;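 active = viability gain under doxorubicin at or above a set limit, the compound median plus 3 SD, cut at about 4.7% in these data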;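 also: MRP-1 overexpressing cells given doxorubicin 25 µM after compound pretreatment; 18-22 h compound pretreatment then 72 h with doxorubicin before readout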
# CYP2C19 inhib: inhibitors of human CYP2C19; CYP2C19 Supersomes, luciferin-H EGE luminescence, 30 min; inhibition, % at 5 µM; P33261; actives 21% (n = 96,000);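 active = CYP2C19 inhibition above a set limit at 5 µM in the primary screen, cut at about 50% in these data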
# CYP2C9 inhib: blocks human cytochrome P450 2C9; actives 20% (n = 96,000); AID 777; P11712; inhibition, % at 5 µM; CYP2C9 Supersomes, luciferin-H conversion, luminescence;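 active = blocking of liver enzyme CYP2C9 beyond about 50% at 5 µM, limit read from the data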
# A number is an active result; n = inactive; x = no result given. Rows were chosen to be rich in hits. Some 21% of all compounds tested hit in one or more screens of this group.
SMILES,CYP2C9 activ,CYP2C19 act,MRP resist rev,MRP1 act,CYP2C19 inhib,CYP2C9 inhib
CCc1nn2c(=O)cc(CSc3nc4sc5c(c4c(=O)n3C)CCCC5)nc2s1,x,x,n,x,x,x
O=S(=O)(NCCCN1CCN(c2ccccc2F)CC1)c1cccc2cccnc12,2.3,n,n,n,55,n
O=S(=O)(/C=C/c1ccccc1)Nc1ccc(N2CCOCC2)cc1,n,n,n,n,94,83
CC(C)(C)C(=O)NC(=S)Nc1ccccc1C(N)=O,x,x,x,n,x,x
CCCn1nnnc1NCc1cccn1C,n,n,n,n,n,n
CCOC(=O)c1cc(C)sc1/N=C/C1=C(O)CCCC1=O,x,x,x,n,x,x
COc1ccc(Nc2nc(Nc3ccc(OC)cc3)nc(SC3=NCCS3)n2)cc1,n,n,n,n,58.8,64.1
CC1(CC(=O)N/N=C/c2ccc(-c3cccc(C(F)(F)F)c3)o2)OCCO1,x,x,x,n,x,x
Cn1c(C(=O)NCC2CCCO2)cc2c(=O)[nH]c3ccccc3c21 (configuration not stated),x,x,n,n,x,x
CCn1c(SCC(=O)N2c3ccccc3CC2C)nnc1-c1ccco1 (configuration not stated),x,x,n,x,x,x
Nc1[nH]nc2c1NN(c1ccc(Cl)cc1Cl)N2,x,x,x,n,x,x
Cc1ccc(N(CC(=O)NCc2cccnc2)S(C)(=O)=O)cc1C,n,n,n,n,84,n
Cc1ccc(C(=O)Nc2nc3ccccc3s2)s1,n,n,n,n,n,61
COc1ccccc1C(=O)NC(C)c1ccccc1 (configuration not stated),2.4,n,n,n,56,n
N#CCSc1nnc(Nc2ccccc2)s1,n,n,x,n,84,n
FC(F)(F)c1cccc(CNc2ncccc2-c2nc3cc(Cl)ccc3o2)c1,n,n,x,5.2,n,n
Cc1ccc(SCCC(=O)N2CCOCC2)cc1,n,n,n,n,95,n
Fc1ccc(Cn2cnc3ccccc32)cc1,n,n,n,n,n,n
Cc1cccc(-n2c(N)cc(=O)nc2SCC(=O)Nc2nnc(CC(C)C)s2)c1,n,n,n,n,n,n
CC(C)NC(=O)/C(=C/c1cn(-c2ccccc2)nc1-c1cccc([N+](=O)[O-])c1)NC(=O)c1ccccc1,x,x,x,n,x,x
COC(=O)CSc1nc(SCc2ccccc2Cl)nc2c1CCCC2,n,n,x,n,n,69
OC(COc1ccc(Cl)c2ccccc12)CN1CCN(c2ccccn2)CC1 (configuration not stated),n,n,n,n,92,59
C=CCOc1ccc(CNc2nn[nH]n2)cc1,n,n,n,n,n,n
O=C(CSc1nc(-c2ccccc2)nn1C(=O)c1ccccc1)Nc1cccc([N+](=O)[O-])c1,n,n,x,n,n,67.5
COc1cccc(-c2cc(C(F)(F)F)nc(N3CCCCC3)n2)c1,n,n,n,n,n,n
SMILES,CYP2C9 activ,CYP2C19 act,MRP resist rev,MRP1 act,CYP2C19 inhib,CYP2C9 inhib
Oc1ccc2oc3c(c2c1)CCCC3,n,n,n,n,n,n
CC(=O)N1CCc2cc(Br)cc(S(=O)(=O)N3CCCCCC3)c21,n,n,n,n,n,n
CCOC(=O)c1ccccc1NC(=O)CSc1nnnn1C1CCCCC1,n,n,n,n,n,72
O=c1[nH]c(NC2CCCCC2)c([N+](=O)[O-])c(=O)[nH]1,x,x,x,n,x,x
CCOC(=O)c1c(NC(=O)COc2ncnc3ccccc23)sc(C(C)=O)c1C,x,x,x,n,x,x
CCCNC(=O)COC(=O)CCC(=O)c1ccc(F)cc1,n,n,x,n,n,n
CC1CCN(c2nc3c(c(=O)[nH]c(=O)n3C)n2Cc2ccccc2Cl)CC1,x,x,n,n,x,x
COC(=O)C1CCN(C(=O)/C=C/c2ccccc2)CC1,x,x,x,n,x,x
COc1ccc(NC2c3ccccc3C(=O)N2c2ccccn2)cc1Cl (configuration not stated),n,n,n,n,76.0,61.1
Cc1cc(C)n(-c2nnc(C)n2/N=C/c2ccccc2OCc2ccccc2Cl)n1,n,n,n,n,56,52
COCCN1C(=O)C(=O)/C(=C(/O)c2ccc(S(=O)(=O)N3CCOCC3)cc2)C1c1ccc(C(C)C)cc1 (configuration not stated),n,n,x,n,n,n
CC(=O)c1ccc(NC(=O)C2CCCN2S(=O)(=O)c2ccc(F)cc2)cc1 (configuration not stated),n,n,n,n,66,74
CCOC(=O)Cc1csc(NC(=O)c2csc3c2CCCC3)n1,n,n,n,n,64.9,74.8
CCOC(=O)c1c(C)[nH]c(C)c1-c1ccccc1OC,n,n,n,n,67,n
O=C(Nc1ccc2c(c1)OCO2)OCc1ccccc1,n,n,n,n,92,n
CCOc1ccc(C(=O)NCc2ccccc2)cc1Br,x,x,x,n,x,x
CCOC(=O)/C(=C/c1c2ccccc2cc2ccccc12)NC(=O)c1ccccc1,n,n,x,n,n,n

# Compound activity: PubChem BioAssay, several laboratories
